For 19 compounds, outcome and Potency results are on record in PubChem BioAssay AID493209 (National Center for Advancing Translational Sciences (NCATS), 2011).

The structures appear in SMILES notation. Active and inactive are the calls of the source.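 How the source made its calls: active means compounds that raised 12-lipoxygenase product formation in the cuvette follow-up test, with a fitted potency; inactive means the rest, inconclusive results apart.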

Chain of Polyunsaturated fatty acid lipoxygenase ALOX12 (Homo sapiens) (P18054 whole entry, looked up): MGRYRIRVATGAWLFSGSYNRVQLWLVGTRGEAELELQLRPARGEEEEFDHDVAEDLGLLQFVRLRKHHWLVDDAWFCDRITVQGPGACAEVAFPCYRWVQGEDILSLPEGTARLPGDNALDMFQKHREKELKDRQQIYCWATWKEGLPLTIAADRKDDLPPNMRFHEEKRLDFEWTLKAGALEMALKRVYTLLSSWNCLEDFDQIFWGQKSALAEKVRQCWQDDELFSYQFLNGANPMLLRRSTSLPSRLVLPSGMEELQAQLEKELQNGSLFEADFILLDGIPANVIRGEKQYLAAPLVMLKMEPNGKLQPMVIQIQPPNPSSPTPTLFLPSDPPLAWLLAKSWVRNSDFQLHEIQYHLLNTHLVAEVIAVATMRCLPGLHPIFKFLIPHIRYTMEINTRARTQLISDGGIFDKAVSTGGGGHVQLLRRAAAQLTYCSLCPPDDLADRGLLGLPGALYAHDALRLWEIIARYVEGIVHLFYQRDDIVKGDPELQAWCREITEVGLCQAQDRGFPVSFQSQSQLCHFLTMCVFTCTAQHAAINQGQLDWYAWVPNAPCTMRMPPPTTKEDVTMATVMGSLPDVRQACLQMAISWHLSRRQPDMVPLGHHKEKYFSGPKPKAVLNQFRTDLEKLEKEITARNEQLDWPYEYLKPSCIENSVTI

The target in this assay is Polyunsaturated fatty acid lipoxygenase ALOX12 (Homo sapiens) (UniProt P18054). As to the kind of experiment: Activators of 12-hLO (12-human lipoxygenase): 12hLO Cuvette-Based Hit Validation Assay of Followup Compounds. Conditions: purified 12-hLO, cuvette UV 234 nm product formation. The method, then:
The enzyme activity of 12-hLO was determined by a direct measurement of product formation by monitoring the absorbance at 234 nm in a 2 mL cuvette. IC50 values of inhibitors were obtained by measuring the enzymatic rate at a variety of concentrations (Carroll et al, Segraves et al). This assay was used to validate active or inconclusive putative activators identified in the primary screen (see related BioAssay AIDs). Assay Provider: Holman, T.R., University of California, Santa Cruz Screening Center PI: Austin, Christopher P. Screening Center: NIH Chemical Genomics Center
For control experiments, 2 mL of substrate buffer (10 uM arachidonic acid / 25 mM HEPES / 0.01% (v/v) Triton X-100, pH 8.0) was aliquoted in a cuvette with a magnetic stir bar. After equilibrium was ensured, an aliquot of inhibitor solvent was added (DMSO), and equilibrium was once again assured. The reaction was started by adding enzyme to the cuvette and the reaction was followed until completed. The inhibition experiments were performed as above, except the actual inhibitory compound was added instead of vehicle. To achieve an IC50, typically 5 concentrations of the inhibitor were studied. If the inhibitor concentration was constant, then five different reaction volumes were used. Step \ Parameter \ Value \ Description 1; UV-Vis; 234 nm; Equilibration 2; Reagent; 2 mL; Substrate buffer 3; UV-Vis; 234 nm; Equilibration 4; Reagent; varies; Compound 5; UV-Vis; 234 nm; Equilibration 6; Reagent; 50-200 nM; Enzyme 12-hLO 7; UV-Vis; 234 nm; Enzymatic reaction Step \ Notes 1; Blank cuvette to air. 2; 10 uM AA, 25 mM HEPES, 0.01% Triton X-100, pH 8. 3; No change in absorbance ensured. 4; Compound vehicle or compound in various concentrations depending on potency. 5; No change in absorbance ensured. 6; Enzyme concentration to achieve reaction rate between 0.02 and 0.04 AU/s. 7; Enzymatic reaction visualized until completion.
In the case of `Cc1cc(C)c2cc(CN(Cc3nnnn3C3CCCCC3)CC3CCCO3)c(=O)[nH]c2c1` (centres undefined), the compound was classed as inactive.

As to `COc1ccc(Cc2nc(C(=O)Nc3ccc(OC)cc3)cs2)cc1`, the outcome was inactive.

For `CCOC(=O)CNC(c1ccccc1)c1cc(Br)ccc1NC(=O)CCN1CCOCC1` (centres undefined), the Potency is 70 µM (active).

For `Cc1cccnc1NCc1ccc(O)c2ncccc12`, the Potency is 46.4 µM (active).

Turning to `COc1cccc(CNc2ccc(S(=O)(=O)Nc3nccs3)cc2)c1O`, the call was inactive.

As for `COc1ccc(-c2n[nH]c(C(F)(F)F)c2-c2cc3ccccc3o2)c(O)c1`, the compound was classed as inactive.

On to `CCOc1ccc(-c2[nH]ncc2Oc2cccc(OC)c2)c(O)c1`, for which the compound was called inactive.

`Oc1ccccc1-c1cc(-c2cccc(F)c2)n[nH]1`: the outcome was inactive.

Consider `CC(Oc1ccc(Cl)cc1Cl)C(=O)Nc1ccc(S(=O)(=O)Nc2cnc3ccccc3n2)cc1` (centres undefined), for which the compound was called inactive.

As for `CSc1ccc(S(=O)(=O)Nc2ccc(S(=O)(=O)Nc3ccc(C)cc3)cc2)cc1`, the call was inactive.

As to `O=C(Nc1nnc(-c2ccc(Cl)cc2)o1)c1ccccc1Br`, the compound was called inactive.

Consider `COc1ccc(C(Nc2ccccn2)c2c(NC(=O)c3ccco3)sc(C)c2C)cc1` (centres undefined), for which the call was inactive.

For the compound `Oc1ccc(Cl)cc1-c1cc(-c2ccco2)[nH]n1`, the result was inactive.

With `CCc1cc(-c2[nH]ncc2-c2ccc3c(c2)OCO3)c(O)cc1O`, the compound was classed as inactive.

In the case of `COc1cccc(-c2cnc(NCc3cc(Cl)ccc3O)n2C)c1`, the result was inactive.

Turning to `Cc1ccc(C(=O)Nc2nnc(-c3ccco3)o2)cc1`, the outcome was inactive.

As to `Oc1ccc(-c2nc(-c3ccc(O)c(O)c3)cs2)cc1`, the compound was called inactive.

`Oc1ccc(CN2CCCc3ccccc32)c2cccnc12`: the Potency is 43.6 µM (active).

Take `CN(C)c1nccc(N(Cc2ccccc2)Cc2ccccc2)c1C#N`: the result was inactive.
